# Bioassay records from PubChem.
# Shown are actives, neighbours in structure and some others; about 21% of the full set was active somewhere.
# TDP1 cell CPT – growth inhibition of DT40 Tdp1-/-;hTDP1 cells with camptothecin (screen for TDP1 inhibitors); chicken DT40 Tdp1-/-;hTDP1 cells + 20 nM CPT, ATP luminescence, 48 h; Potency, µM (titrated, usually from 46.2 µM), for the others: at the highest dose activity change, negative = growth inhibition, hits mostly inhibitors; 12% of 420,000 active; AID 686979; note: potency is the fitted concentration of half-maximal effect; nearly all actives have a fitted effect of over 55% in size
#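 Chicken DT40 Tdp1-/- cells complemented with human TDP1, 400 cells/well, exposed to compounds plus 20 nM camptothecin for at least 48 h at 37 C; viability read as ATP content by CellTiter-Glo luminescence.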
# VP16 counter – Gal4-VP16 reporter inhibition counter-screen | Potency, µM (doses to about 53.6 µM), without a hit: top-dose activity, negative = inhibition, hits mostly inhibitors | Drosophila S2 Gal4-VP16 UAS-luciferase, luminescence, 20 h | 3.5% of 310,000 active;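 note: Gal4-VP16 expression switched on by copper sulfate through the metallothionein promoter; potency is the fitted concentration of half-maximal effect; nearly all actives have a fitted effect of over 50% in size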
# ELG1 DNA repair – ELG1-dependent DNA repair inhibition; 2.3% of 330,000 active; Potency, µM (series often up to 46.1 µM), inactives show at the highest dose activity change, negative = inhibition, hits mostly inhibitors; HEK293T ELG1-luciferase reporter, luminescence, 16 h; DNA damage induced by 5-fluorouridine; note: potency is the fitted concentration of half-maximal effect; nearly all actives have a fitted effect of over 55% in size
#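 Step one: seed 2,000 cells per well. Step two: pin-transfer compound or DMSO alongside 5-fluorouridine. Step three: incubate 16 hr, 37 °C, 5% CO2. Step four: add ONE-Glo, wait 30 min, read luminescence.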
# DT40 TDP1 no CPT – qHTS for Inhibitors of human tyrosyl-DNA phosphodiesterase 1 (TDP1): qHTS in cells in absence of CPT | DT40 Tdp1-/- hTDP1 cells, no CPT, ATP luminescence, 48 h | AID 686978, 2013 | 15% of 420,000 active | Potency, µM (doses to about 46.2 µM), for inactives: at the top dose activity change, negative = growth inhibition, hits mostly inhibitors; note: potency is the fitted concentration of half-maximal effect; nearly all actives have a fitted effect of over 55% in size
#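 Compound effects on proliferation are scored in DT40 Tdp1-/-;hTDP1 cells in the absence of CPT. ATP levels (CellTiter-Glo luminescence) are recorded after a ≥48 hr, 37 °C incubation.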
# IL-1B inflam inh – inhibitors of inflammasome signaling (IL-1 beta secretion); 4.7% of 360,000 active; activity change, % at 57.5 µM; THP-1 LPS/ATP IL-1B secretion, AlphaLISA, 16 h; active compounds read low; AID 743279; in the data active = activity change below about -50%; inconclusive = mostly about -30% to -49%
#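 Secreted IL-1B measured by AlphaLISA bead assay after 16 h compound exposure of THP-1 cells; compounds (final up to 57.5 uM) added 1 h before LPS (250 ng/mL) and ATP (1.25 mM) stimulation; lower signal means less secretion.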
# RORgamma inh – ROR gamma (mouse) transcription inhibition. AID 2551. 5.4% of 310,000 active. P51450. Potency, µM (series often up to 53.6 µM), for the others: at the highest dose activity change, negative = inhibition, hits mostly inhibitors. Drosophila S2 Gal4-RORgamma UAS-luciferase reporter, 20 h; note: potency is the fitted concentration of half-maximal effect; nearly all actives have a fitted effect of over 60% in size
# Target sequence (P51450 whole entry, looked up, the tested form may be a part): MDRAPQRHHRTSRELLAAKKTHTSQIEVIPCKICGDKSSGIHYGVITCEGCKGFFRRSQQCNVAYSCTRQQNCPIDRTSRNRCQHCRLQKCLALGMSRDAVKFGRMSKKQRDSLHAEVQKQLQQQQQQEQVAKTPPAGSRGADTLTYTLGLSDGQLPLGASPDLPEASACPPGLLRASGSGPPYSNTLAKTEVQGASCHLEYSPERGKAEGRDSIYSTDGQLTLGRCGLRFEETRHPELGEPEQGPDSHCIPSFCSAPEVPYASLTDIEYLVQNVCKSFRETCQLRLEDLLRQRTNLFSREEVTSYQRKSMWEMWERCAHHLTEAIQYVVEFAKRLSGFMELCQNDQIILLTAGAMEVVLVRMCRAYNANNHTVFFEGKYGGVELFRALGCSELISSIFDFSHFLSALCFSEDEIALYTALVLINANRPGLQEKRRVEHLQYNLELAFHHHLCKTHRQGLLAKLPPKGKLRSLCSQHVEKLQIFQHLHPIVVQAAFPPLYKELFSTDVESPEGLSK
#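 Drosophila Schneider cells stably carrying a metallothionein-driven Gal4 DBD–ROR gamma fusion and a UAS-Photinus luciferase reporter were exposed to compound for 1 hr, then induced with copper sulfate (700 uM final) for 20 hr at ambient temperature before luminescence reading.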
# Starred values were filed as active, the others as inactive; i = inactive; ? = inconclusive; nt = no result given; ! = not active in a repeat; [ ] = another dose, or the depositor's remark. Unless noted, calls come from the whole dose curve; as a rule, active = well fitted curve in the direction sought with a large enough effect; inconclusive = small, poorly fitted or top-dose-only effect, or another doubt; inactive = no such curve, though single readings can be large; an effect the other way counts as inactive or inconclusive. % is set by controls: 0 for no effect and ±100 for the full control effect.
SMILES,TDP1 cell CPT,VP16 counter,ELG1 DNA repair,DT40 TDP1 no CPT,IL-1B inflam inh,RORgamma inh
CCn1c2ccccc2c2nnc(SCCCn3c(=O)[nH]c4ccccc43)nc21,?,?,23.1µM*,23.1µM*,2.2,5.0%
COc1cccc(NC(=O)c2oc3ccc(S(=O)(=O)N4CCOCC4)cc3c2C)c1,14.6µM*!,2.9%,20.6µM*,13µM*,-9.8,?
C[C@H]1CN(C2CCCCC2)C(=O)[C@@H]1CC(=O)NCc1ccccc1,?,6.6%,-6.5%,?,21.1,27.1%
Cc1cc(=O)oc2cc(OCC(=O)N3CCCC(C)C3)ccc12 (stereo not drawn),-4.5%,1.2%,12.2%,-20.6%,-11.1,11.6%
CCn1c(=N)n(CC(=O)c2ccco2)c2ccccc21,13µM*,5.9%,-1.3%,?,18.3,-17.3%
CCCCN(C)CCNC(=O)c1cc(=O)[nH]c2ccc(S(=O)(=O)N3CCCCCC3)cc12,-11.3%,nt,nt,-1.0%,nt,nt
COc1ccc(/C(O)=C/c2nc3ccc(C(=O)NCCc4cccc(C)c4)cc3[nH]c2=O)cc1OC,2.91µM*,?,3.26µM*,2.31µM*,67.1,-10.4%
O=c1c(Cl)c(N2CCN(S(=O)(=O)c3ccc(F)cc3)CC2)cnn1-c1cccc(Cl)c1,?,-10.7%,-18.3%,?,?,-2.1%
CCCN(CCC)CCNC(=O)c1cc2c(-c3ccccc3F)nn(C)c2s1,?,8.0%,4.5%,?,-91.8*,13.7%
O=C(c1cc(-c2ccccc2)nc2ccccc12)N1N=C(C(F)F)CC1(O)C(F)F (stereo not drawn),-28.7%,5.2%,4.9%,-10.4%,4.9,14.2%
COc1cc2c(cc1OC)C(c1ccccc1[N+](=O)[O-])=NCC2,5.8µM*,nt,nt,2.91µM*,47.4,nt
COC(=O)c1c(NC(=O)CN2CCC3(O)CCCCC3C2c2cc(OC)ccc2OC)sc(C)c1C (stereo not drawn),13µM*,-8.8%,9.2µM*,10.3µM*,-1.4,?
CNC(=O)c1[nH]cnc1C(=O)Nc1ccc(F)cc1,0.7%,?,26.8%,3.0%,-15.4,12.6µM*
N#CC1=C(SCC(=O)NC2CCCCC2)NC(=O)CC1c1ccco1 (stereo not drawn),?,8.9%,-13.7%,-16.9%,-3.8,0.4%
COc1ccc(Cl)cc1C1CC(=O)Nc2cc3c(cc21)OCCO3 (stereo not drawn),0.651µM*,nt,nt,0.366µM*,nt,nt
CCc1nn2c(=O)cc(COC(=O)C(CC)c3ccccc3)nc2s1 (stereo not drawn),?,nt,nt,-20.7%,nt,nt
O=C(CSc1nnc(-c2cccs2)n1-c1cccc(Cl)c1)c1cccc2c1OCCO2,?,4.0%,?,16.4µM*,-0.8,-16.0%
CN(C)C=NC(=O)c1[nH]c2ccc(Cl)cc2c1-c1ccccc1,?,1.1%,-17.4%,?,69.0,5.9%
N#Cc1cnc(N)c(Br)c1,-16.0%,-8.5%,?,-18.2%,8.4,-1.5%
CCOC(=O)/C(C#N)=C\c1cccnc1,6.1%,-2.7%,10.1%,-0.4%,17.5,-17.9%
C=C(C)C(O)/C=C/c1ccc(OC)cc1 (stereo not drawn),nt,5.7%[10 µM],nt,nt,nt,17.6%[10 µM]
COc1ccc(O[C@H]2C=C[C@@H](c3ccccc3)O[C@H]2CO/N=C(/C)CCC(=O)OC[C@@H]2O[C@H](c3ccccc3)C=C[C@@H]2Oc2ccc(OC)cc2)cc1,nt,-2.8%[10 µM],nt,nt,nt,25.6%[10 µM]
COCCCNC(=S)NNC(=O)c1cc(-c2ccncc2)nc2ccccc12,-1.0%,?,19.5%,-29.5%,7.8,?
Cc1ccccc1-c1cc(NCc2ccccc2)ncn1,14.6µM*,19.8%,nt,20.6µM*,nt,-5.0%
CCOC(=O)/C(=C/c1ccc(OC(=O)c2ccncc2)cc1)C(C)=O,?,16.8%,-5.6%,?,0.0,?
SMILES,TDP1 cell CPT,VP16 counter,ELG1 DNA repair,DT40 TDP1 no CPT,IL-1B inflam inh,RORgamma inh
COCCCN1C(=O)C(CC(=O)NCc2cccc3ccccc23)CC(C(=O)N(C(C)C)C(C)C)=C1C (stereo not drawn),-23.8%,nt,nt,?,-26.1,nt
O=C(N/N=C/C=C\c1cccc([N+](=O)[O-])c1)c1cccnc1,?,?,?,?,-7.5,6.31µM*
C#CCOC(=O)CCCNc1ccc([N+](=O)[O-])cc1[N+](=O)[O-],1.7%,1.1%,-0.4%,-5.8%,1.1,-1.8%
O=[N+]([O-])c1cc(Cl)cc(/C=N\Nc2ccccn2)c1O,5.17µM*,1.12µM*,?,5.17µM*,125.9,0.562µM*
COc1cc(Cl)ccc1OC1(C)CCN(Cc2cccn2-c2nccs2)C1 (stereo not drawn),11.6µM*,nt,nt,20.6µM*,-19.1,nt
CCCC#Cc1ccc2c(c1)O[C@H](CN(C)S(=O)(=O)c1cccc(OC)c1)[C@H](C)CN([C@H](C)CO)S2(=O)=O,14.6µM*,nt,nt,16.4µM*,-15.9,nt
Cc1ccc(CC2CC(=O)N(c3nc4ccccc4s3)C2=O)cc1 (stereo not drawn),8.6%,0.8%,3.4%,0.9%,22.0,4.7%
CCOc1ccc(S(=O)(=O)NCCC(=O)N2CCN(c3ccc(OC)cc3)CC2)cc1,?,-3.2%,?,20.6µM*,-4.3,?
Cc1ccc(NC(=O)Cn2c(C)cc(C)c(C#N)c2=O)cc1F,6.0%,nt,nt,-18.9%,nt,nt
CCCCN(C)C(=O)c1oc2ccc(S(=O)(=O)N3CCCCCC3)cc2c1C,18.4µM*,-6.5%,?,?,-67.6*,?
COc1ccc2[nH]cc(CCNc3nc(-c4ccccc4OC)nc4ccccc34)c2c1,?,-23.4%,nt,?,nt,-34.8%
COCCCNC(=S)NNC(=O)c1cc(C2CC2)nc2ccccc12,8.5%,?,-1.7%,-0.1%,i,2.82µM*
COc1ccc(NS(=O)(=O)c2ccc3[nH]c4c(c3c2)CCCC4)cc1OC,13µM*,nt,nt,14.6µM*,nt,nt
CCc1ccc(/C=C/C(=O)c2ccc(N3CCOCC3)cc2)cc1,?,-12.0%,-2.7%,?,-89.0*,3.3%
Clc1ccc(-n2cnc3c(Cl)ncnc32)cc1Cl,4.61µM*,nt,nt,6.51µM*,?,nt
Cc1cc(C(=O)N/N=C/c2cccnc2)n[nH]1,-13.6%,-10.4%,24.4%,-7.2%,30.3,3.9%
COc1cccc(CN2CCC3(CCC(CNC(=O)c4ccco4)O3)CC2)c1OC (stereo not drawn),7.0%[9.04 µM],nt,nt,-20.9%,nt,nt
